BH1578 lux ind = inducers of Vibrio cholerae quorum light production without autoinducers; V. cholerae BH1578 lux reporter, luminescence, 6 h; activation, % at 18.7 µM; 350,000 tested, 0.16% active; AID 588436; in the data active means activation mostly above about 9.7%, no sharp cut-off; inconclusive means no clear call, values can overlap the other calls; inactive means mostly below about 3.7%
BoNT F protease = inhibitors of Botulinum neurotoxin F light chain protease. Multiplex microsphere protease cleavage assay, flow cytometry. inhibition, % at 10 µM. AID 588497. 360,000 tested, 0.22% active; in the data active means inhibition above about 35%, passing the limit was not always enough; inconclusive means no clear call, values can overlap the other calls
MazEF act = increases E. coli MazEF RNase cleavage of RNA | 350,000 tested, 0.32% active | P0AE70 | FAM/BHQ RNA-DNA oligo cleavage fluorescence, 5 h | activation, % at 20 µM; in the data active means activation above about 50%
Target sequence (P0AE70 whole entry, looked up): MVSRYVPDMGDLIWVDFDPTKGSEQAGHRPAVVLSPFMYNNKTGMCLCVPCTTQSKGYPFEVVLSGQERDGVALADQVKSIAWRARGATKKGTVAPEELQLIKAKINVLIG
BoNT A protease = blocks Botulinum neurotoxin A light chain protease; multiplex microsphere protease substrate cleavage, flow cytometry; inhibition, % at 10 µM; 360,000 tested, 0.17% active
Autofluor counter = flagged as autofluorescent in microsphere protease counterscreen; compound autofluorescence counterscreen, microsphere flow cytometry; stronger effect = higher value; fluorescence intensity (no concentration beside the values); 360,000 tested, 3.1% active; AID 624483; in the data active means fluorescence intensity above about 16000; inconclusive means no clear call, values can overlap the other calls
Anthrax LF inh2 = anthrax lethal factor protease inhibition | 360,000 tested, 0.12% active | inhibition, % at 10 µM | P15917 | multiplex microsphere protease cleavage assay, LF
Each line names hits and unclear results; the compound was inactive in the other large screens; ! = not confirmed by another sample. In the library only some 3.9% were active in any assay of this set; here they are far more common. Unless noted, no stated cut-off is given here; in the data, active means inhibition above about 30%; inconclusive means no clear call, values can overlap the other calls; inactive means below that.

C/C(=N\NS(C)(=O)=O)c1ccccc1	BH1578 lux ind 17
O=C(CCCCCN1C(=O)c2ccccc2C1=O)Nc1ccccc1	none
Cc1ccc(Cl)cc1N1CCN(CC(=O)Nc2ccc3[nH]c(=O)[nH]c3c2)CC1	Autofluor counter 19567
CCC(C)c1ccccc1NC(=O)C(C)N(C)Cc1cccc(OC)c1 (centres undefined)	none
CCN(CC(=O)NCc1ccc(Cl)cc1)C(=O)c1cc(OC)cc(OC)c1	none
Cc1nc2sccn2c(=O)c1S(=O)(=O)N1CCN(c2cccc(Cl)c2)CC1	none
Cc1cccc(NC(=O)c2ccc(N3CCCCC3)c([N+](=O)[O-])c2)n1	BoNT A protease inconclusive, Autofluor counter 24725
c1ccc(C2(Cn3ccc4ccccc43)OCCO2)cc1	BoNT A protease 35, Autofluor counter 24276
CCCn1c(SCC(=O)Nc2nc3ccccc3s2)nc2c1c(=O)n(C)c(=O)n2C	MazEF act 67
Cn1c(CCNC(=O)c2cccs2)nnc1SCC(=O)N1CCN(c2ccccc2)CC1	BoNT A protease inconclusive, Autofluor counter 23569
CCC(=O)Nc1nnc(SCC(=O)N2c3ccccc3CC2C)s1 (centres undefined)	BH1578 lux ind 17
C[C@H](CO)N1C[C@H](C)[C@@H](CN(C)Cc2ccc(C(=O)O)cc2)Oc2ncc(Br)cc2C1=O	none
CC(=O)Nc1ccc(S(=O)(=O)Nc2nc3ccccc3nc2N2CCCCCC2)cc1	BoNT A protease inconclusive, Autofluor counter 23055
O=C(/C(=C\c1ccccc1)c1nc2ccccc2[nH]1)c1ccc(Cl)cc1	none
CN(CC1CCCO1)S(=O)(=O)c1ccc(C(=O)NCc2ccccc2)cc1 (centres undefined)	none
COCc1c(C(=O)N/N=C/c2cccc3ccccc23)nnn1-c1nonc1N	none
Cc1nn(CC(C)C)c(=S)[nH]c1=O	BoNT A protease inconclusive, Autofluor counter 23998
CCCn1c(=S)[nH]c2cc(C(=O)N3CCc4ccccc43)ccc2c1=O	Autofluor counter 21147
N#Cc1ccc(NC(=O)C2CC(c3ccc(F)cc3)=NO2)cc1 (centres undefined)	Autofluor counter 22651
CCC(=O)N(CC)c1nc(-c2ccc(OC)cc2)cs1	Autofluor counter 23376
O=C(NC1CCCC1)c1cnn2c(C(F)(F)F)cc(-c3ccco3)nc12	Autofluor counter 20185
CC(=O)c1sc(C(C)(C)C)cc1NC(=O)c1ccccc1C(=O)O	BoNT F protease inconclusive
CCc1cccc(C)c1Nc1nc2ccccc2n2cnnc12	none
C/C=C/c1cccc(-c2nc(C(=O)NC3Cc4ccccc4C3)cc3c2[C@@H](CCO)N(C(C)=O)C3)c1	none (no result: BH1578 lux ind, MazEF act)
Cc1cc(NC(=O)C(C)Oc2ccc(Cl)cc2Cl)no1 (centres undefined)	none
COc1ccc(-n2c3c(c(=O)[nH]c2=O)C(C(F)(F)F)(C(F)(F)F)N=C(CC(C)C)N3)cc1	Autofluor counter 19298
COc1cc(/C=C2/CCCC(C(=O)C(F)(F)F)=C2O)ccc1O	none
CSc1nnc(N2C(=O)C(O)=C(C(=O)c3ccc(C)o3)C2c2ccc(C)cc2)s1 (centres undefined)	MazEF act 254
Cn1c(SCCCC(=O)c2ccc(F)cc2)nnc1-c1ccncc1	none
COc1ccc(NC(=O)N(C)C[C@@H]2Oc3ccc(NC(=O)NC(C)C)cc3CC(=O)N([C@H](C)CO)C[C@@H]2C)cc1	none
CCN(CC(=O)N1CCOCC1)S(=O)(=O)c1ccc(Cl)cc1	none
COc1cc2c(C#N)c(N3CCCC3)nc(N)c2c(N)n1	MazEF act 90!
CCOc1cc(NS(=O)(=O)c2ccc(NC(C)=O)cc2)c(OCC)cc1NC(=O)C(C)C	Autofluor counter 20625
Cc1cc(Cl)c(S(=O)(=O)Nc2ccc3c(c2)OCCO3)cc1OCC(=O)NC1CCCCC1	BoNT A protease inconclusive, Autofluor counter 19863
Cc1ccc(C2=[N+]([O-])C3(CCCCC/C3=N\NC(N)=O)N(O)C2(C)C)o1 (centres undefined)	none
Cc1ccc2c(c1)C(c1ccc(F)cc1)N(C(=O)c1ccccc1Br)CC(=O)N2 (centres undefined)	none
COC(=O)c1c(NC(=O)c2ccn(C)n2)sc2c1CCC2	none
Cc1ccccc1N1CCN(Cc2c(C#N)c3ccccc3n2C)CC1	Autofluor counter 23866
Cc1ccc(S(=O)(=O)NC(=NCC(=O)O)c2ccc(F)cc2)cc1	Autofluor counter 25722
O=C(Oc1ccc(-c2nnco2)cc1)C1CCN(C(=O)c2ccc(F)cc2)CC1	none
Cc1cc(C)c(S(=O)(=O)NCc2cccs2)cc1C	none
Cn1ccc2c(-c3ccc(C(=O)O)cc3)cc3c(c21)C1CCC3O1 (centres undefined)	none (no result: BH1578 lux ind, MazEF act)
CC(=O)Nc1ccc(OCC(O)CN2CCN(S(=O)(=O)c3ccc(NC(C)=O)cc3)CC2)cc1 (centres undefined)	none
N/C(=N\OS(=O)(=O)c1ccc(Br)cc1)c1ccncc1	Autofluor counter 21736
Cc1cccc(C)c1NC(=O)CS(=O)CC(=O)Nc1ccc(N2CCOCC2)cc1 (centres undefined)	none
Cc1ccc(C(=O)Nn2c(N)c(S(=O)(=O)c3ccc(C)cc3)c3nc4ccccc4nc32)cc1	Anthrax LF inh2 inconclusive
CC(=O)c1ccc(-c2ccc(C(=O)N3CCC(C(N)=O)CC3)o2)cc1	Autofluor counter inconclusive
CCOC(=O)C1CCN(C(=O)COC(=O)c2ccc(=O)n(Cc3ccccc3)n2)CC1	none
CCN(CC)CCNc1ccc2nnc(CCNS(=O)(=O)c3ccc(C)cc3)n2n1	none
Cc1ccc(NC(=O)C(C)N2C(=O)C3CC=C(Cl)CC3C2=O)cc1 (centres undefined)	none
CN(C)c1ccc(-c2noc(C3CCN(S(=O)(=O)c4cccc(Cl)c4)CC3)n2)cc1	BoNT A protease inconclusive, Autofluor counter 17481
Cc1cc(C)nc(N2CCC(C(=O)Nc3cccc(C(F)(F)F)c3)CC2)n1	Autofluor counter 17064
N#C/C(=C/c1ccc(N2CCCCC2)o1)C(=O)Nc1ccc(Cl)cc1	BoNT F protease 36, Autofluor counter 17947
N#Cc1ccc(S(=O)(=O)N2CCN(Cc3cccs3)CC2)cc1	none
CN(CCCNC(=O)CSc1cc(=O)n(C)c2ccc(Cl)cc12)Cc1ccccc1	none
CCCCn1nnnc1NCc1cc(OC)c(OC)cc1OC	Autofluor counter 16650
O=C1C2C3C=CC(C3)C2C(=O)N1c1cccc(N2C(=O)C3C4C=CC(C4)C3C2=O)n1 (centres undefined)	Autofluor counter 22915
COc1ccc(OC)c(-n2c(SCC(=O)Nc3cccc(S(N)(=O)=O)c3)nc3ccccc3c2=O)c1	none
CC(C)CCn1cnc2c(NCc3ccccc3)ncnc21	Autofluor counter 24204
Cc1ccc(OCCSc2nnc(-c3cccs3)n2C)cc1	BoNT A protease inconclusive, Autofluor counter 20327
CC(CCc1ccccc1)NC(=O)CCNS(=O)(=O)c1ccccc1C(F)(F)F (centres undefined)	none
CCc1nnc(NC(=O)CN2CCN(C3CCCCC3)CC2)s1	none
CC(=O)N1CCN(S(=O)(=O)c2cccc(C(=O)N3CCN(S(=O)(=O)c4c(C)c(C)cc(C)c4C)CC3)c2)CC1	none
NC(=O)c1cc2ccc(O)cc2oc1=NCc1ccccc1	MazEF act 785
CC(=O)N1CCN(c2ccc(S(=O)(=O)N3CCCCC3)cn2)CC1	Autofluor counter 18018

Screens from PubChem.
